Assay [1] concerns TAB109. Put plainly: qHTS profiling for inhibitors of Plasmodium falciparum proliferation (AID 504749). Also: nearly all actives have a fitted effect of over 60% in size. The settings on record: P. falciparum in erythrocytes, SYBR Green DNA, 72 h; series mostly up to 28.7 µM. Summed up:
(§1)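 P. falciparum-infected erythrocytes (0.3% parasitemia, 2.5% hematocrit) incubated with compound 72 h at 37 C, 5% CO2. Parasite DNA detected by SYBR Green after lysis, overnight at room temperature; normalised to 0.29 uM artemisinin and DMSO.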
Background: In qHTS, concentration-response curves come from the screen itself.

The subject of assay [2] is TAB113. The assay is described as above. The note with it: P. falciparum in erythrocytes, SYBR Green DNA, 72 h; series mostly up to 28.7 µM. In short, it runs like this:
as §1

In assay [3] the test system is TAB165. The assay is described as above. The note with it: P. falciparum in erythrocytes, SYBR Green DNA, 72 h; series mostly up to 28.7 µM. In short, it runs like this: as §1
Assay [4] concerns W2. Described as above. The settings on record: P. falciparum in erythrocytes, SYBR Green DNA, 72 h; series mostly up to 28.7 µM. In short, it runs like this: as §1
Assay [5] concerns CRL-7250. Put plainly: Cytotoxic Profiling of Annotated Libraries Using Quantitative High-Throughput Screening (AID 1296008). Also: nearly all actives have a fitted effect of over 60% in size. As to max response: % is scaled to controls: 0 for no effect and ±100 for the full control effect. The note with it: Five cell lines viability, CellTiter-Glo ATP luminescence, 48-72 h; max response: stronger effect = lower value. In short, it runs like this:
(§2)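 Cells exposed to compounds for 48 or 72 hr at 37 degrees Celsius. Viability read as ATP-coupled luminescence with CellTiter-Glo after 10 min at room temperature.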
On the technique in general: Cellular ATP, detected with luciferase, serves as a proxy for viable cell number.

The test system of assay [6] is HEK293. The description is as above. The note with it: Five cell lines viability, CellTiter-Glo ATP luminescence, 48-72 h; max response: stronger effect = lower value. In short, it runs like this: as §2
In assay [7] the test system is HaCat. The description is as above. The note with it: Five cell lines viability, CellTiter-Glo ATP luminescence, 48-72 h; max response: stronger effect = lower value. In short, it runs like this:
as §2

Assay [8] concerns KB-3-1. The description is as above. The note with it: Five cell lines viability, CellTiter-Glo ATP luminescence, 48-72 h; max response: stronger effect = lower value. In short, it runs like this: as §2
Assay [9] relates to NIH3T3. The assay is described as above. The note with it: Five cell lines viability, CellTiter-Glo ATP luminescence, 48-72 h; max response: stronger effect = lower value. In short, it runs like this: as §2
The subject of assay [10] is MCC-13. Put plainly: qHTS assay to identify novel small-molecules to repurpose for Merkel cell carcinoma treatment (AID 1296009). Also: nearly all actives have a fitted effect of over 60% in size. The settings on record: MCC and control cell lines, CellTiter-Glo viability, 72 h; series mostly up to 46 µM. In short, it runs like this:
(§3)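 Cells were treated for 72 hr at 37 degree celsius with compounds in 8- or 11-point dose response. Viability was read by CellTiter-Glo luminescence, normalized to no-cell (cytotoxicity) and DMSO controls.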

In assay [11] the test system is MCC-26. The assay is described as above. The settings on record: MCC and control cell lines, CellTiter-Glo viability, 72 h; series mostly up to 46 µM. Summed up:
as §3

Assay [12] concerns MKL-1. The assay is described as above. The note with it: MCC and control cell lines, CellTiter-Glo viability, 72 h; series mostly up to 46 µM. Summed up: as §3
Assay [13] concerns MKL-2. Described as above. The settings on record: MCC and control cell lines, CellTiter-Glo viability, 72 h; series mostly up to 46 µM. In short, it runs like this:
as §3

Assay [14] has as its system UISO. Described as above. The note with it: MCC and control cell lines, CellTiter-Glo viability, 72 h; series mostly up to 46 µM. In short, it runs like this: as §3
The test system of assay [15] is WaGa. Described as above. The note with it: MCC and control cell lines, CellTiter-Glo viability, 72 h; series mostly up to 46 µM. Summed up:
as §3

Assay [16] concerns C33A. Put plainly: Primary qHTS to identify gynecologic anti-cancer compounds using libraries of approved drugs and bioactive compounds (AID 1345084). Also: nearly all actives have a fitted effect of over 55% in size. The settings on record: Gynecologic cancer cell panel viability, ATPlite luminescence, 48 h; series mostly up to 57.5 µM. Summed up: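 Luminescence from the ATPlite ATP-monitoring reagent indicates viable cell number; lower signal means cytotoxicity. Cells received compound 16 h after seeding and were exposed for 48 h across five concentrations.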

Assay [17] has as its system HACAT. Briefly: qHTS assay to identify novel small-molecules to repurpose for Merkel cell carcinoma treatment (AID 1296009). Also: nearly all actives have a fitted effect of over 60% in size. The settings on record: MCC and control cell lines, CellTiter-Glo viability, 72 h; at 44.8 µM (top of the series) unless noted. Summed up:
as §3

Assay [18] relates to NIH3T3. Described as above. The note with it: MCC and control cell lines, CellTiter-Glo viability, 72 h. In short, it runs like this: as §3
Assay [19] relates to CRL-7250. The description is as above. The settings on record: MCC and control cell lines, CellTiter-Glo viability, 72 h; series mostly up to 44.8 µM. Summed up:
as §3

For 7 compounds, Potency, max response and outcome results are on record in PubChem BioAssay (NCATS).

Values joined by “and” are separate entries in the source; they are usually repeats but may differ in a detail not shown here. Identical values can stand only once. Inconclusive results are not listed. Unmarked numbers belong to inactive results. Active and inactive are the calls of the source. Calls follow the shape of the dose curve; as a rule, active = well fitted curve in the direction sought with a large enough effect; inconclusive = small, poorly fitted or top-dose-only effect, or another doubt; inactive = no such curve, though single readings can be large; an effect the other way counts as inactive or inconclusive.
Potency is read from the fitted curve at half-maximal effect.

For the compound `Cc1ccc(-c2nc3ccc(C)cn3c2CC(=O)N(C)C)cc1`, the Potency result in assay [1], in assay [2], in assay [3], in assay [4], in [10] and in [11] was “inactive” each time. Besides, the Potency entry in assay [12], in [13], in assay [14], in assay [15] and in assay [16] was “inactive” in each case. For the same compound, the max response in assay [5] is 3.97%; in [6], -21.2%; in [7], -0.388%; in [8] it was 2.97%; in assay [9], -7.47%.

On to `C=CCN1CC[C@]23c4c5ccc(O)c4O[C@H]2C(=O)CC[C@@]3(O)[C@H]1C5`, for which the max response in assay [5] was -3.06%; in [6] it was -4.65%; in assay [7] it was -19.7%; in assay [8], -7.11% and -7.3%; in assay [9] it was -3.86%. Moreover, the Potency result in assay [10], in assay [12], in assay [13], in assay [14], in [15] and in [16] was “inactive” each time.

In the case of `O=C(O)c1ccc2[nH]cc(CCCCN3CC=C(c4ccccc4)CC3)c2c1`, the Potency entry in assay [1], in assay [2], in assay [3], in [10], in assay [12] and in [13] was “inactive” each time. Moreover, the Potency entry in assay [14], in assay [15] and in [16] was “inactive” throughout. Further, the values for the max response in assay [5] and in assay [8] were -7.24% and -2.41%, respectively. The call in assay [7], in [9], in assay [17] and in assay [18] (at 44.8 µM (top of the series) unless noted) was inactive.

As to `C[C@@H]1O[C@@H](O[C@H]2C[C@@H](O)[C@]3(CO)[C@H]4[C@H](O)C[C@]5(C)[C@@H](C6=CC(=O)OC6)CC[C@]5(O)[C@@H]4CC[C@]3(O)C2)[C@H](O)[C@H](O)[C@H]1O`, the Potency is 29.6 nM (active) and 84.1 nM (active) and 89.3 nM (active) in assay [5]; 46.9 nM (active) and 94.4 nM (active) and 70.9 nM (active) in assay [6]; 266 nM (active) and 142 nM (active) in assay [7]; 52.6 nM (active) and 46.1 nM (active) and 112 nM (active) in [8]; 148 nM (active) and 119 nM (active) in assay [12]; 0.118 µM (active) in assay [13]. Further, the Potency was 83.3 nM (active) and 59.6 nM (active) in assay [14]; 66.2 nM (active) and 59.6 nM (active) in assay [15]; 100 nM (active) and 126 nM (active) in [16]. In addition, the compound was classed as inactive in [9], in assay [18] (at 17.4 µM (top of the series)) and in assay [18] (at 44.8 µM (top of the series)).

`CCC1(C2=NCCN2)Cc2ccccc2O1` (configuration not stated): the values for the Potency in assay [3] and in [4] were 11.2 µM (active) and 3.79 µM (active), respectively. The max response is -2.42% in [5], 2.14% in [6] and -1.86% in assay [9]. For the same compound, the Potency result in assay [10], in assay [12], in [13], in assay [14], in [15] and in [16] was “inactive” each time.

On to `c1ccc2c(c1)Nc1ccccc1S2`, for which the Potency result in [2], in assay [10], in [11], in [12], in [13] and in [14] was “inactive” in each case. Moreover, the Potency result in [15] and in assay [16] was “inactive” throughout. Also, in assay [4], the Potency is 3.38 µM (active). For the same compound, the result in assay [5], in [7], in assay [19] and in [17] was inactive. The max response in [7] is -0.234%; in assay [8], 3% and -4.89%; in assay [9], -3.03% and 0.216%.

Consider `CC1=C2C[C@@H]3[C@@H](CC=C4C[C@@H](O)CC[C@@]43C)[C@@H]2CC[C@]12O[C@H]1C[C@H](C)CN[C@H]1[C@H]2C`, for which the max response in assay [5] was 4.78%; in assay [8] it was 6.86%; in assay [9], 0.588%. The compound was called inactive in [7] and in assay [17]. In addition, the Potency entry in assay [10], in assay [11], in assay [12], in assay [13], in [14] and in assay [15] was “inactive” each time.
